Screens as filed in PubChem.
HEK cytotox = HEK 293 cell cytotoxicity; HEK 293 viability, ATP luminescence (CellTiter-Glo), 48-72 h; Potency, µM (series often up to 115 µM), without a hit: at the top dose activity change, negative = cytotoxicity, most hits filed as inhibitors; actives 6.6% (n = 94,000); note: nearly all actives have a fitted effect of over 60% in size
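250 HEK 293 cells/well; compound by pintool; incubated 48 or 72 hr at 37 degree Celsius; CellTiter-Glo added, 10 min RT, luminescence imaged.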
Luciferase inh = blocks purified firefly luciferase enzyme activity | Potency, µM (series often up to 115 µM), most hits filed as inhibitors | actives 2.5% (n = 76,000) | AID 1347043 | purified P. pyralis luciferase, luminescence, biochemical; note: nearly all actives have a fitted effect of over 65% in size
Target sequence (P08659 whole entry, looked up): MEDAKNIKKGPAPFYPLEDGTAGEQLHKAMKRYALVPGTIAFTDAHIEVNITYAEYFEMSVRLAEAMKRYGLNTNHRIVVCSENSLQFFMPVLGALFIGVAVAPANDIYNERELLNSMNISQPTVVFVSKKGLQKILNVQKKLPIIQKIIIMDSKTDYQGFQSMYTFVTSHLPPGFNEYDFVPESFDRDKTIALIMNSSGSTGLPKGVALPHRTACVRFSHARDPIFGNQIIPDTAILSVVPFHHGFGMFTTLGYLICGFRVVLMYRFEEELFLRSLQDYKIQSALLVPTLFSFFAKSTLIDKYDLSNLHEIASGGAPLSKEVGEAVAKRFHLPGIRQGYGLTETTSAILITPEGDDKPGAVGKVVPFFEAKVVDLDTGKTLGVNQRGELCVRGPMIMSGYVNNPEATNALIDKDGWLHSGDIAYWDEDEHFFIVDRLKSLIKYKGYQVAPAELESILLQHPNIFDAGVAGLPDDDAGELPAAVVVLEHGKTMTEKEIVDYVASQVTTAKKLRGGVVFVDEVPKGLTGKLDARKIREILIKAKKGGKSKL
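Purified P. pyralis luciferase (10nM final) in 50mM Tris acetate pH 7.5, 10mM Mg acetate, 0.01% Tween-20, 0.05% BSA with 10uM D-luciferin and 10uM ATP. Compounds titrated qHTS. Luminescence imaged on CCD.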
3T3 cytotox = NIH 3T3 cell cytotoxicity. NIH 3T3 viability, CellTiter-Glo ATP luminescence, 48-72 h. Potency, µM (doses to about 96.7 µM), for the others: at the top dose activity change, negative = cytotoxicity, hits mostly inhibitors. actives 4.3% (n = 94,000). AID 1345082; note: nearly all actives have a fitted effect of over 55% in size
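Luminescent ATP readout (CellTiter-Glo, 10 min RT) after 48 or 72 hr compound exposure of NIH 3T3 cells seeded at 400 cells/well in 1536-well format; quantitative HTS.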
hNpr1 antagonist = antagonists of human natriuretic peptide receptor Npr1; P16066; HEK293 hNpr1 GloSensor cGMP, ANP-stimulated luminescence; Potency, µM (titrated, usually from 46.3 µM), for the others: top-dose activity change, negative = inhibition, usual class: inhibitors; actives 1.6% (n = 76,000); AID 1347048; calls by dose curve; note: nearly all actives have a fitted effect of over 60% in size
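Compound pre-incubated 30 min at room temperature on GloSensor-loaded HEK293 cells stably carrying hNpr1 and the pGS-40F cGMP biosensor. Stimulation uses hNppA at 0.1 nM final; luminescence is taken at baseline and 20 min post-agonist.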
* hit, by the source's call; i = inactive; ? = inconclusive; nt = no result given; ! = a repeat was not active; [ ] = dose if it differs, or a comment. Hits are enriched below; roughly 11% of the tested compounds scored in any of these assays. Unless noted, calls come from the whole dose curve; as a rule, active = well fitted curve in the direction sought with a large enough effect; inconclusive = small, poorly fitted or top-dose-only effect, or another doubt; inactive = no such curve, though single readings can be large; an effect the other way counts as inactive or inconclusive. % is set by controls: 0 for no effect and ±100 for the full control effect; potency is the fitted concentration of half-maximal effect.

SMILES	HEK cytotox	Luciferase inh	3T3 cytotox	hNpr1 antagonist
Cn1cc(CN2CCNc3cnc(-c4ccccc4)cc3C2)cn1	?	i	31.6µM*	-0.5%[70.6 µM]
Cc1cccc(NC(=O)Cn2ccn3nc(-c4ccc(F)cc4)c(CO)c3c2=O)c1	?	i	-18.0%	-0.1%
Cn1cccc1CN1CCC2(C1)C(=NC1CCCCC1)NC(=O)N2c1cc(F)cc(F)c1 (stereo not drawn)	?	nt	-15.9%	nt
Cc1nn(C(=O)CCC(=O)N2CCC(Cc3nncn3CC3CC3)CC2)c2ccccc12	-14.1%	i	-22.6%	-12.2%
COc1cccc(Nc2cnc3ccc(-c4ccccc4OC)nn23)c1	79.4µM*	i	?	-2.6%[70.6 µM]
COCCCNC(=O)Cc1cccn1-c1ccc(F)cc1	1.5%	i	-2.0%	-1.3%
O=C(NC1CCN(c2cc(-c3ccc(F)cc3)[nH]n2)CC1)c1c[nH]c2ccccc12	?	i	31.6µM*	0.0%
COc1ccccc1-c1cccc(CN2CCC(NC(=O)NC3CCCC3)CC2)c1	39.8µM*	nt	28.2µM*	nt
COc1cccc(-c2cc(C(=O)NCc3cccs3)c3cnn(C)c3n2)c1	?	nt	25.1µM*!	nt
Cn1ncc2c(C(=O)NCc3ccc(F)cc3)cc(-c3ccccc3F)nc21	-11.9%	nt	?	nt
CC1=C[C@@H](CNCc2ccncc2)[C@H](C(C)C)C[C@H]1Cc1nnc(-c2ccc([N+](=O)[O-])cc2)o1	39.8µM*	i	?	-6.1%
COc1ccccc1C(=O)NCc1nnc2cc(-c3nc(C(C)C)no3)ccn12	?	i	3.2%	3.3%
CC(C)NC(=O)C1CCCN1Cc1ccc(-c2cncnc2)cc1 (stereo not drawn)	4.7%[172 µM]	nt	-2.8%[138 µM]	nt
Cc1ccc(C2=NC3(CCN(C(=O)c4ccc5c(c4)OCO5)CC3)ON2)cc1	?	35.5µM*	-17.7%	-22.4%
COc1cccc(-c2nc3c([nH]2)CN(c2cc(C4CC4)ncn2)CC3)c1	35.5µM*	25.1µM*	?	?
Cc1ccc(C2Cn3nnc(-c4noc(-c5cc(F)ccc5Cl)n4)c3CO2)cc1 (stereo not drawn)	14.2%	i	i	-11.8%
Cc1noc(C)c1-c1cc(-c2cccnc2)cn2cncc12	?	i	?	-2.2%[70.6 µM]
O=C(NCCC1=CCCCC1)C1CCN(C(=O)c2ncn3c2COC(c2ccc(Cl)cc2)C3)CC1 (stereo not drawn)	?	?	-23.9%	-1.8%
CC(C)(C(=O)NCCC1COc2ccccc2O1)N1CCOCC1 (stereo not drawn)	-9.3%	i	0.4%	-2.1%
O=C(NCCc1ccc(Cl)cc1)C1CN(c2cccc(Cl)c2)C(=O)N1 (stereo not drawn)	?	i	35.5µM*!	7.6%
CC(C)NC(=O)C1CCCCN1Cc1ccc(-c2ccsc2)cc1 (stereo not drawn)	50.1µM*	nt	?	nt
Cc1ccc(C2Cn3nnc(C(=O)N4CCC(C(=O)NCc5cccc(C)c5)CC4)c3CO2)cc1 (stereo not drawn)	2.8%	?	i	-0.8%
Cn1ncc(N2CCC(NC(=O)Cc3ccsc3)CC2)cc1=O	i	i	-9.4%	2.8%
CCN1c2cc(C(=O)N3CCN(c4ccc(F)cc4)CC3)ccc2C(=O)N2CCCCC21 (stereo not drawn)	44.7µM*	i	-22.5%	7.2%
COc1ncccc1-c1nc(-c2c(C)noc2C)cc2cc(C(C)C)oc12	89.1µM*	i	?	0.9%[70.6 µM]
SMILES	HEK cytotox	Luciferase inh	3T3 cytotox	hNpr1 antagonist
CCc1nc2c(c(-c3ccc(OC)cc3)n1)CN([S+](=O)([O-])c1cccs1)CC2	0.9%	nt	11.2µM*	nt
CNC(=O)C1CCCN1Cc1ccc(-c2cncnc2)cc1 (stereo not drawn)	-13.1%[172 µM]	nt	-9.1%[138 µM]	nt
COc1ccc(-c2ccc(C(=O)Nc3ccccc3F)c(Cl)c2)nn1	?	nt	-25.6%	nt
Cc1nn2c(c1-c1ccccc1OCc1ccccc1)N(Cc1nccn1C)CCC2	100µM*	i	?	-24.5%[70.6 µM]
COc1cccc(CCNC(=O)c2c(C)noc2-c2cc(OC)cc(OC)c2)c1	?	i	?	-15.0%
O=C(NCc1ccccc1)c1ccc2nnc(C3CCCC3)n2c1	-36.1%[172 µM]	nt	79.4µM*	nt
CCCCc1cc(C[C@H]2CNCC[C@H]2CC(=O)Nc2nccs2)no1	?	63.1µM*	?	-11.9%[70.6 µM]
CC1Oc2ccc(NC(=O)Cc3ccc(F)cc3)cc2CN(CC2CC2)C1=O (stereo not drawn)	39.8µM*	i	?	4.9%
O=C(NCCN1CCOCC1)c1nc2sccn2c1-c1ccc(C(F)(F)F)cc1	-14.1%	nt	-28.9%	nt
Cc1cc(C)cc(-c2ccc(CN3CC4CCC(C3)N4c3ccc(C(F)(F)F)cc3)cc2)c1	-3.4%	nt	-18.4%	nt
C=CCN(C)C(=O)[C@@H](C)C1CC[C@@]2(C)Cc3sc(NCCCC)nc3[C@@H](C)[C@@H]2[C@H]1O (stereo partly drawn)	?	?	35.5µM*	-12.6%[70.6 µM]
Fc1ccc(CN2CCNc3cnc(-c4ccccc4)cc3C2)cc1F	?	i	79.4µM*	-2.3%[70.6 µM]
CCOC(=O)c1ccc(NC(=O)Cn2c(N3CCc4ccccc4C3)nc(C)cc2=O)cc1	31.6µM*	i	31.6µM*	-13.1%
CNC(=O)c1cc(C)nc2onc(C3CCCN(C(=O)OC)C3)c12 (stereo not drawn)	0.4%	nt	-10.6%	nt
COc1ccc(CN2CCNc3cc(-c4ccnc(C)c4)ncc3C2)cc1O	?	?	?	-0.2%[70.6 µM]
c1ccc(COC2CCN(c3nccc(-c4cccnc4)n3)CC2)nc1	?	i	?	0.8%
CCS(=O)(=O)N1CCC2(CC1)c1[nH]c3ccccc3c1CCN2C	?	i	-31.9%	-1.3%
CC(=O)Nc1ccc(S(=O)(=O)N[C@H]2CO[C@H]3[C@@H]2OC[C@@H]3Nc2nccc(-c3cccs3)n2)cc1	35.5µM*	i	?	?
COCCN1CCCCCC(O)c2cc(C(=O)Nc3cc(C)ccc3OC)ccc21 (stereo not drawn)	44.7µM*	?	?	-2.0%
Cc1ccc(C(=O)N2CCC(CCC(=O)NCCc3c[nH]c4ccccc34)CC2)cc1	?	31.6µM*	?	-24.1%
O=[S+]([O-])(NC1CCN(Cc2cccc(-c3ccc(F)c(F)c3)c2)CC1)c1cccc(C(F)(F)F)c1	22.4µM*	nt	14.1µM*	nt
CCCS(=O)(=O)N1CCC(N2C(=O)C3(CCCCC3)C2c2ccncc2)CC1 (stereo not drawn)	-26.2%	i	-6.8%	0.9%
